From PubChem BioAssay (NCI)
Compounds without any hit were thinned out: in the full panel of roughly 83,000, 20% have a hit.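 Activity criterion: percent growth below 10, measured after cells in 96-well plates were exposed to a single compound concentration for 48 hours.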 Calls of active or inactive are those of the source.

Key:
Experiment in all cases: NCI-60 one-dose screen, 48 h (100 = growth as untreated, 0 = no growth, -100 = all killed)
SK-MEL-2 melanoma = settings: 10 µM unless noted
EKVX NSCLC = settings: 10 µM unless noted
SN12C renal = settings: 10 µM unless noted
UO-31 renal = settings: 10 µM unless noted
TK-10 renal = settings: 10 µM unless noted
ACHN renal = settings: 10 µM unless noted
HL-60(TB) leukemia = settings: 10 µM unless noted
CCRF-CEM leukemia = settings: 10 µM unless noted
MOLT-4 leukemia = settings: 10 µM unless noted
SR leukemia = settings: 10 µM unless noted
RPMI-8226 leukemia = settings: 10 µM unless noted
OVCAR-8 ovarian = settings: 10 µM unless noted
OVCAR-5 ovarian = settings: 10 µM unless noted
OVCAR-4 ovarian = settings: 10 µM unless noted
SK-OV-3 ovarian = settings: 10 µM unless noted
IGROV1 ovarian = settings: 10 µM unless noted
OVCAR-3 ovarian = settings: 10 µM unless noted
HS 578T breast = settings: 10 µM unless noted
A498 renal = settings: 10 µM
CAKI-1 renal = settings: 10 µM unless noted

Measured: growth

CN[C@]1(c2ccccc2Cl)CCCC[C@H]1NCCCN1CCN(C)CC1
inactive: SK-MEL-2 melanoma 103% | EKVX NSCLC 92% | SN12C renal 97.4% | UO-31 renal 76.3% | TK-10 renal 96.4% | ACHN renal 108% | HL-60(TB) leukemia 93.9% | CCRF-CEM leukemia 99.6% | MOLT-4 leukemia 98.8% | SR leukemia 111% | RPMI-8226 leukemia 97.3% | OVCAR-8 ovarian 97.2% | OVCAR-5 ovarian 104% | OVCAR-4 ovarian 101% | SK-OV-3 ovarian 105% | IGROV1 ovarian 103% | OVCAR-3 ovarian 102% | HS 578T breast 94.1%

ClC1=C(Cl)C(Cl)(C2(Cl)C(Cl)=C(Cl)C(Cl)=C2Cl)C(Cl)=C1Cl
active: EKVX NSCLC 5.58% | SN12C renal -25.2% | UO-31 renal -89.6% | TK-10 renal -91.3% | HL-60(TB) leukemia -36.3% | CCRF-CEM leukemia -57.6% | MOLT-4 leukemia -36.7% | SR leukemia -25.3% | RPMI-8226 leukemia -37.8% | OVCAR-8 ovarian 0.392% | OVCAR-4 ovarian -30.2% | IGROV1 ovarian -33.3% | OVCAR-3 ovarian -77.4%
inactive: SK-MEL-2 melanoma 16.9% | A498 renal 67% | OVCAR-5 ovarian 16.1% | SK-OV-3 ovarian 87.1% | HS 578T breast 53.3%

Nc1c(F)cc(-c2nc3cc(F)ccc3[se]2)cc1F
inactive: SK-MEL-2 melanoma 107% | EKVX NSCLC 47.6% | SN12C renal 85.9% | UO-31 renal 60.2% | TK-10 renal 27.7% | ACHN renal 68.7% | A498 renal 38.9% | CCRF-CEM leukemia 88.7% | SR leukemia 20.6% | RPMI-8226 leukemia 48.8% | OVCAR-8 ovarian 95.5% | OVCAR-5 ovarian 31.1% | OVCAR-4 ovarian 48.9% | SK-OV-3 ovarian 61.4% | IGROV1 ovarian 19.5% | OVCAR-3 ovarian 71.3% | HS 578T breast 94.7%

CCOC(=O)CCN(C)C1=Nc2ccc(Cl)cc2C(c2ccccc2)=[N+]([O-])C1
inactive: SK-MEL-2 melanoma 93.5% | EKVX NSCLC 102% | SN12C renal 98.5% | UO-31 renal 78.6% | TK-10 renal 91.4% | ACHN renal 110% | A498 renal 71.8% | CCRF-CEM leukemia 99.6% | MOLT-4 leukemia 94.1% | SR leukemia 85.8% | RPMI-8226 leukemia 106% | OVCAR-8 ovarian 101% | OVCAR-5 ovarian 109% | OVCAR-4 ovarian 99.4% | SK-OV-3 ovarian 106% | IGROV1 ovarian 107% | OVCAR-3 ovarian 110% | HS 578T breast 96%

O=C(O)c1ccc([S-])cc1.[Au+].c1ccc(CN2[CH-]N(Cc3ccccc3)C(c3ccccc3)=C2c2ccccc2)cc1
inactive: OVCAR-4 ovarian 38.1% | HS 578T breast 23.2%
active: SK-MEL-2 melanoma -43.2% | EKVX NSCLC -52.9% | SN12C renal -67.8% | UO-31 renal -79.4% | TK-10 renal -61.7% | ACHN renal -65.7% | A498 renal -33.8% | CCRF-CEM leukemia 1.41% | MOLT-4 leukemia -1.59% | RPMI-8226 leukemia -11% | OVCAR-8 ovarian 1.87% | OVCAR-5 ovarian -14.2% | SK-OV-3 ovarian -5% | IGROV1 ovarian -58.6% | OVCAR-3 ovarian -95.2%

[Cl][Hg][c]1cc(Br)cc(Br)c1
active: HL-60(TB) leukemia -27% | CCRF-CEM leukemia 1.44% | MOLT-4 leukemia 0.93% | SR leukemia -16.6% | OVCAR-3 ovarian -7.88%
inactive: SK-MEL-2 melanoma 41.3% | EKVX NSCLC 80% | SN12C renal 24% | UO-31 renal 102% | TK-10 renal 121% | A498 renal 75.4% | RPMI-8226 leukemia 23% | OVCAR-8 ovarian 70.4% | OVCAR-5 ovarian 118% | OVCAR-4 ovarian 48.5% | SK-OV-3 ovarian 86.3% | IGROV1 ovarian 16.5% | HS 578T breast 30.3%

COc1cc(NCCCN=C(N)N)c2ncccc2c1
active: SN12C renal 2.57% | OVCAR-4 ovarian -95.8% | OVCAR-3 ovarian 7.99%
inactive: SK-MEL-2 melanoma 27.8% | EKVX NSCLC 70.6% | UO-31 renal 89.4% | TK-10 renal 80% | ACHN renal 100% | A498 renal 73.6% | CCRF-CEM leukemia 95.8% | MOLT-4 leukemia 94.1% | SR leukemia 102% | RPMI-8226 leukemia 85.4% | OVCAR-8 ovarian 81.2% | OVCAR-5 ovarian 86.2% | SK-OV-3 ovarian 93.4% | IGROV1 ovarian 36% | HS 578T breast 88.8%

CC[C@H](C)[C@H](NC(=O)[C@H]1CCCCN1C)C(=O)N(C)[C@H](CCc1nc(C(=O)N[C@@H](Cc2ccccc2)C[C@H](C)C(=O)OC)cs1)C(C)C
inactive: SK-MEL-2 melanoma 32.7% | EKVX NSCLC 47.3% | SN12C renal 28.9% | UO-31 renal 43.5% | TK-10 renal 54.3% | ACHN renal 29.3% | CCRF-CEM leukemia 12.8% | MOLT-4 leukemia 15% | SR leukemia 13.2% | RPMI-8226 leukemia 15.5% | OVCAR-8 ovarian 23.2% | OVCAR-5 ovarian 49.3% | OVCAR-4 ovarian 43.6% | IGROV1 ovarian 26.8% | HS 578T breast 39.2%
active: A498 renal -2.22% | SK-OV-3 ovarian 8.81% | OVCAR-3 ovarian -18.6%

CN(C)C(=O)Oc1ccccc1
inactive: SK-MEL-2 melanoma 108% | EKVX NSCLC 104% | SN12C renal 106% | UO-31 renal 103% | TK-10 renal 107% | ACHN renal 101% | HL-60(TB) leukemia 94.5% | CCRF-CEM leukemia 104% | MOLT-4 leukemia 110% | SR leukemia 109% | RPMI-8226 leukemia 104% | OVCAR-8 ovarian 102% | OVCAR-5 ovarian 82.4% | OVCAR-4 ovarian 101% | SK-OV-3 ovarian 103% | IGROV1 ovarian 108% | OVCAR-3 ovarian 120%

CCCCCCCC[n+]1ccc2ccccc2c1
inactive: SK-MEL-2 melanoma 24.5% | EKVX NSCLC 75.3% | SN12C renal 48.3% | UO-31 renal 71% | TK-10 renal 62.9% | ACHN renal 94.8% | A498 renal 93.1% | CCRF-CEM leukemia 43.3% | MOLT-4 leukemia 58% | SR leukemia 47.8% | RPMI-8226 leukemia 13.8% | OVCAR-8 ovarian 55.7% | OVCAR-5 ovarian 88.5% | SK-OV-3 ovarian 62.9% | IGROV1 ovarian 64.1% | OVCAR-3 ovarian 50.2% | HS 578T breast 76.1%

[Au+].[N-]=C=O.c1ccc(CN2[CH-]N(Cc3ccccc3)C(c3ccccc3)=C2c2ccccc2)cc1
inactive: SK-MEL-2 melanoma 84.5% | EKVX NSCLC 86.7% | SN12C renal 74% | UO-31 renal 74.5% | TK-10 renal 104% | ACHN renal 93.2% | A498 renal 112% | CCRF-CEM leukemia 66.8% | MOLT-4 leukemia 76.1% | RPMI-8226 leukemia 63.9% | OVCAR-8 ovarian 98.9% | OVCAR-5 ovarian 145% | OVCAR-4 ovarian 79.7% | SK-OV-3 ovarian 96.8% | IGROV1 ovarian 81.1% | OVCAR-3 ovarian 82.6% | HS 578T breast 84.4%

N#CCCNc1ccccc1
active: HL-60(TB) leukemia -10.8%
inactive: SK-MEL-2 melanoma 112% | EKVX NSCLC 98% | SN12C renal 111% | UO-31 renal 93.6% | TK-10 renal 115% | ACHN renal 101% | CCRF-CEM leukemia 80.6% | MOLT-4 leukemia 79.3% | SR leukemia 77.1% | RPMI-8226 leukemia 95.2% | OVCAR-8 ovarian 114% | OVCAR-5 ovarian 104% | OVCAR-4 ovarian 105% | SK-OV-3 ovarian 121% | IGROV1 ovarian 119% | OVCAR-3 ovarian 106%

C[C@@H]1O[C@@H](O[C@H]2C[C@@H](O)[C@]3(CO)C4C(CC[C@]3(O)C2)[C@@]2(O)CC[C@H](C3=CC(=O)OC3)[C@@]2(C)C[C@H]4O)[C@H](O)[C@H](O)[C@H]1O (stereo not given in full)
inactive: RPMI-8226 leukemia 17.8% | HS 578T breast 22.3%
active: SK-MEL-2 melanoma -59.9% | EKVX NSCLC -74.3% | SN12C renal -22.5% | UO-31 renal -87.3% | TK-10 renal -65% | CAKI-1 renal -73.4% | A498 renal -6.39% | HL-60(TB) leukemia -53.2% | CCRF-CEM leukemia -12% | MOLT-4 leukemia -29.4% | SR leukemia -31.2% | OVCAR-8 ovarian -81% | OVCAR-4 ovarian -24.3% | SK-OV-3 ovarian -88.2% | IGROV1 ovarian -5.14% | OVCAR-3 ovarian -96.2%

COc1cc2c(cc1OCc1ccccc1)C(CC(C)C)=[N+](C)CC2
inactive: SK-MEL-2 melanoma 82.1% | EKVX NSCLC 68.6% | UO-31 renal 87.9% | TK-10 renal 94% | ACHN renal 99.2% | CAKI-1 renal 96.2% | A498 renal 95.9% | HL-60(TB) leukemia 73% | CCRF-CEM leukemia 73.1% | SR leukemia 89.9% | RPMI-8226 leukemia 56.4% | OVCAR-8 ovarian 73.5% | OVCAR-5 ovarian 93% | OVCAR-4 ovarian 71.5% | SK-OV-3 ovarian 93.1% | OVCAR-3 ovarian 65.7% | HS 578T breast 83.1%

COC(=O)[C@@H](C)C[C@H](Cc1ccccc1)NC(=O)c1csc([C@@H](C[C@H](C(C)C)N(C)C(=O)[C@@H](NC(=O)[C@H]2CCCCN2C)c2ccc(F)cc2)OC(C)=O)n1
active: A498 renal -9.07% | HL-60(TB) leukemia -42.6% | CCRF-CEM leukemia 8.77% | MOLT-4 leukemia 8.23% | SR leukemia 6.27% | OVCAR-3 ovarian -17% | HS 578T breast 1.1%
inactive: SK-MEL-2 melanoma 30.2% | EKVX NSCLC 29.8% | SN12C renal 15.4% | UO-31 renal 35.2% | ACHN renal 19.4% | RPMI-8226 leukemia 17.9% | OVCAR-8 ovarian 26.8% | OVCAR-5 ovarian 20.7% | OVCAR-4 ovarian 48.4% | SK-OV-3 ovarian 21.2% | IGROV1 ovarian 27%

CC[C@H](C)[C@H](NC(=O)c1ccccn1)C(=O)N(C)[C@H](C[C@@H](OC(C)=O)c1nc(C(=O)N[C@@H](Cc2ccccc2)C[C@H](C)C(=O)OC)cs1)C(C)C
active: SK-MEL-2 melanoma -8.78% | A498 renal -5.19% | HL-60(TB) leukemia -21.2% | CCRF-CEM leukemia 7.71% | SR leukemia 4.97% | OVCAR-3 ovarian -22.5% | HS 578T breast -1.12%
inactive: EKVX NSCLC 30.3% | SN12C renal 46.9% | UO-31 renal 42.2% | ACHN renal 40.2% | MOLT-4 leukemia 19.5% | RPMI-8226 leukemia 19.9% | OVCAR-8 ovarian 22.6% | OVCAR-5 ovarian 49.6% | OVCAR-4 ovarian 47.8% | SK-OV-3 ovarian 41.2% | IGROV1 ovarian 28.4%

CC[C@H](C)[C@@H]1OC(=O)C(C)(C)[C@H](O)[C@H](Cc2ccccc2)OC(=O)[C@H](C(C)C)OC(=O)[C@@H](NC(=O)c2cccc(NC=O)c2O)[C@@H](C)OC1=O
inactive: SK-MEL-2 melanoma 36.2% | EKVX NSCLC 29.9% | UO-31 renal 47.3% | TK-10 renal 49.8% | ACHN renal 46.4% | CAKI-1 renal 38.7% | A498 renal 67.2% | HL-60(TB) leukemia 60% | CCRF-CEM leukemia 36.7% | MOLT-4 leukemia 37.7% | SR leukemia 43.3% | RPMI-8226 leukemia 29% | OVCAR-8 ovarian 51.3% | OVCAR-5 ovarian 103% | OVCAR-4 ovarian 28.7% | SK-OV-3 ovarian 60.7% | IGROV1 ovarian 53.6% | OVCAR-3 ovarian 48.2% | HS 578T breast 73.4%
